From PubChem BioAssay AID651718 (The Scripps Research Institute Molecular Screening Center, 2012)
The campaign covered roughly 360,000 compounds. About 2,700 (0.75%) were called active. Rule as the data show it: active = inhibition above about 4.5%; inactive = the rest. Shown is part of a subset that was picked to be rich in actives.

These compounds were tested on Methionine sulfoxide reductase A (Bos taurus) (assay: inhibition of methionine sulfoxide reductase A – biochemical, absorbance, bovine, HTS, primary screen (AID 651718;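 also: 0% = vehicle wells with enzyme and 100% = reference inhibitor wells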)). Conditions: purified bovine MsrA, absorbance read-out; at 15.5 µM; stronger effect = higher value.

Compound	inhibition
Cc1ccc(CN2CCCC(C(=O)c3ccc4c(c3)OCO4)C2)cc1C (stereo not given)	0.84% (inactive)
COc1ccc(C(=O)C2CCCN(Cc3ccc(C)s3)C2)cc1OC (stereo not given)	4.73% (active)
COC1C(O)C(C)OC(OC2CCC3(C=O)C(CCC4C3CCC3(C)C(C5=CC(=O)OC5)CCC43O)C2)C1O (stereo not given)	0.09% (inactive)
COc1ccc2c(c1)[C@@]13CCCCC1[C@@H](C2)NCC3 (stereo not given in full)	0.27% (inactive)
CS(=O)(=O)N1CCC2CCNC2C1 (stereo not given)	0.9% (inactive)
CCOc1ccc(-c2cc(C)[n+](CCN(CC)CC)c(-c3ccc(OCC)cc3)c2)cc1	5.24% (active)
CCC(C)NC1(c2ccccc2)CCCCC1 (stereo not given)	-0.91% (inactive)
Brc1ccc2c(c1)CNCc1cnnn1-2	-0.08% (inactive)
O=S(=O)(c1ccccc1)N1CCC2CCNC2C1 (stereo not given)	-0.74% (inactive)
Cc1cc(N2CCNC[C@@H]2C)ccc1N1CC[C@H](O)C1	0% (inactive)
Clc1ccc([C@@H]2CC3CCC2N3)cn1 (stereo not given in full)	-0.82% (inactive)
COc1cccc(CN2CCCC(C(=O)c3ccccc3SC)C2)c1O (stereo not given)	1.68% (inactive)
CCN(CC)C(=O)[C@@H]1C=C2c3cccc4[nH]c(Br)c(c34)C[C@H]2N(C)C1	0% (inactive)
CCCCC(=O)N/N=C/c1c(O)n(CC)c(=S)n(CC)c1=O	5.43% (active)
COc1cc(OC)cc(C(=O)NCCN2CCC3(CC2)C(=O)NCN3c2ccccc2)c1	0% (inactive)
